# Source: PubChem BioAssay (several laboratories)
# ERa SRC1 pot: enhances coactivator binding to human estrogen receptor alpha; P03372; AID 639; 1.3% of 86,000 active; TR-FRET ERalpha-LBD/SRC-Cy5 coactivator binding, 2 h; 100 = basal binding, no effect; coactivator binding (% of control), % at 25.6 µM; in the data active means activity above about 200%;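 further: binding measured in presence of low estradiol as agonist stimulus; 0% = peptide alone without receptor and 100% = receptor with peptide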
# ERb coact inh: ER-beta (human) coactivator binding inhibition. Q92731. TR-FRET ER-beta LBD / SRC1-Cy5 peptide binding; receptor agonist-loaded with 1 µM estradiol. inhibition, % at 25.6 µM. 1.3% of 86,000 active. AID 633;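 active means compounds whose percent inhibition of the receptor-coactivator binding signal exceeds about 50% in the single-dose screen, limit read from the data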;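 further: 0% = receptor plus peptide wells without compound and 100% = peptide-only wells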
# ERa coact inh: blocks coactivator binding to human estrogen receptor alpha; TR-FRET ER-alpha LBD / SRC-1 peptide, estradiol-bound; 1.7% of 86,000 active; P03372; inhibition, % at 25.6 µM; in the data active means inhibition above about 50%;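 further: 0% = receptor plus peptide control and 100% = peptide only without receptor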
# FAK blocker: inhibitors of human focal adhesion kinase. biochemical FAK kinase activity assay. inhibition, %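 (tested at 7 µM)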. 0.84% of 97,000 active. AID 727; in the data active means inhibition above about 19%;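 further: 0% = DMSO and 100% = reference compound high control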
# Smad3 FoxH1 inh: blocks human Smad3 binding to FoxH1 peptide; inhibition, % at 25 µM; TR-FRET Smad3/Dy647-FoxH1 peptide binding, europium anti-His; 0.29% of 88,000 active; P84022;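 active means compounds that reduce the energy-transfer binding signal between the protein and its labelled peptide by more than half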;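 further: 0% = Smad3 plus labelled peptide maximal FRET and 100% = peptide-only background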
# Target sequence (P84022 whole entry, looked up): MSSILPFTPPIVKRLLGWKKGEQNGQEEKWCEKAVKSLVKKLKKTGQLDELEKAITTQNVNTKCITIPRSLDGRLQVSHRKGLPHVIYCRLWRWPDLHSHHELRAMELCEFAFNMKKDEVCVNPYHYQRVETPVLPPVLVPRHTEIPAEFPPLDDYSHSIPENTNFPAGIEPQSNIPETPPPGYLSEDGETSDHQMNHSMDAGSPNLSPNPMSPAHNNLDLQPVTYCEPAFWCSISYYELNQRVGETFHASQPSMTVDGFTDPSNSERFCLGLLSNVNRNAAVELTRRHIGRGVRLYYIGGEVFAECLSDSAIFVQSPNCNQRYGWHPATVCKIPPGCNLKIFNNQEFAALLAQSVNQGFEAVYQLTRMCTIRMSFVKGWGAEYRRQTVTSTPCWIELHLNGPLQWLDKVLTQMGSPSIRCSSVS
# * marks the source's active call; other numbers are inactive results; . = no result given; [ ] = remark or other dose. Only some compounds are listed: those with a hit (about 3.3% of all), similar ones and a draw of the others.
SMILES,ERa SRC1 pot,ERb coact inh,ERa coact inh,FAK blocker,Smad3 FoxH1 inh
O=C(Nc1cnc2ccccn2c1=O)c1ccc(F)cc1,122,65*,6,0,31
N=C(N)SCc1cccc2c(=O)cc(-c3ccccc3)oc12,.,.,.,.,8
CCOC(=O)Cn1c2ccccc2c2nc3ccccc3nc21,77,13,48,4,18
C/C(N[O-])=C(\C)[N+]([O-])=[Co].CC(=N\[O-])/C(C)=N/[O-].O[C@@H]1[CH-]CCCC1.c1ccncc1,.,.,.,.,71*
COc1cc2nc(N3CCNCC3)nc(N)c2cc1OC,89,-8,87*[fluorescence artefact?],-1,6
Cc1sc2ncnc(NCc3cccs3)c2c1C,103,-10,-18,8,6
Cc1ccc(-c2nnn(CC(=O)Nc3ccc(S(=O)(=O)N4CCC(C)CC4)cc3)n2)cc1,107,22,44,10,7
Nc1nc(SCCC2CCCCC2)c2[nH]cnc2n1,.,.,.,.,12
CNC(=O)CSc1nc2c(c(=O)n(C)c(=O)n2C)n1Cc1ccc(C)cc1,201*,0,15,-2,2
CCC(C)Sc1nc2c(cnn2-c2ccc(C)cc2)c(=O)[nH]1 (stereo not given),526*[fluorescence artefact?],43,4,-3,10
c1csc(C(c2nnnn2C2CCCC2)N2CCCC3(CCCCC3)C2)c1 (stereo not given),92,3,-7,0,-6
CC(=O)Cc1ccccc1OCC(=O)O,134,-7,0,0,3
N#Cc1c(OCC(=O)c2ccccc2)nc2c(c1-c1ccco1)CCc1ccccc1-2,230*,13,15,4,-10
c1ccc(CN2COc3c(ccc4c5c(ccc34)CN(Cc3ccccc3)CO5)C2)cc1,.,.,.,.,47
COc1cc(OC)c(C2CC(=O)N3CN(c4ccccc4)CSC3=C2C#N)cc1OC (stereo not given),69,5,-16,0,6
O=C(Nc1ccc(Nc2ccc3c(c2)C(=O)c2ccccc2C3=O)c2c1C(=O)c1ccccc1C2=O)c1ccccc1,.,.,.,.,24
CCOC(=O)c1sc2nc(CSc3nc4ccccc4n3CC)[nH]c(=O)c2c1C,75,38,54*[fluorescence artefact?],10,-1
O=C1c2ccccc2-c2ccc(N(Cc3ccc(Br)cc3)Cc3ccc(Br)cc3)cc21,.,.,.,.,4
O[C@@H](c1cc([C@@]23C[C@H]4CC[C@@H]2C[C@H](C4)C3)nc2c(Cl)cc(Cl)cc12)[C@@H]1CCCCN1,.,.,.,.,-9
Cc1sc2ncn(CC(=O)NCCc3ccccc3)c(=O)c2c1C,101,18,15,-2,7
COc1cccc(NC(=O)CSc2ncnc3c2oc2ccccc23)c1,373*[fluorescence artefact?],57*[fluorescence artefact?],64*[fluorescence artefact?],-212,-2
CO[C@@H]1/C=C\O[C@]2(C)Oc3c(C)c(O)c4c(O)c(cc(O)c4c3C2=O)NC(=O)C(C)=C/C=C\[C@H](C)[C@@H](O)[C@H](C)[C@H](O)[C@H](C)[C@H](OC(C)=O)[C@@H]1C,.,.,.,.,-1
CCOC(=O)CC(=O)CSc1nc(N)c(C#N)c(-c2ccc(Cl)cc2)c1C#N,220*[fluorescence artefact?],19,15,-13,5
CCOc1ccc2[nH]c(=O)c(CN(Cc3ccc(C)cc3)C(=O)N3CCCC3)cc2c1,100,-3,-2,-3,-25
Cc1ccc(S(=O)(=O)Cc2ccc(C(=O)N3CCCCCC3)o2)cc1,101,8,5,-3,-7
SMILES,ERa SRC1 pot,ERb coact inh,ERa coact inh,FAK blocker,Smad3 FoxH1 inh
O=C(O)c1cc(-c2ccco2)nc2ccc(Br)cc12,25,61*,64*,.,4
CN1CCN(c2ccc(NC(=O)c3cccc(OCc4ccccc4)c3)cc2)CC1,42,62*[fluorescence artefact?],37,12,13
Cc1ccc(S(=O)(=O)N=Nc2c(O)[nH]c3cc(O)c(C(=O)O)cc23)cc1,.,.,.,.,16
O=C(Cn1ncn2c(cc3ccccc32)c1=O)NCc1ccco1,95,38,57*[fluorescence artefact?],4,8
O=C(COC(=O)c1ccc(S(=O)(=O)Nc2ccccc2)cc1)NCc1ccco1,.,.,.,-3,.
COc1cc(NC(=O)CSc2nnc(-c3ccncc3)n2C2CCCCC2)ccc1NC(=O)c1ccco1,.,.,.,-2,.
Clc1ccc2c(NC3CCC(N4CCCCC4)CC3)ccnc2c1 (stereo not given),.,.,.,.,1
Cc1nc(-n2ncc(C#N)c2N)c2c3c(sc2n1)CCC3,208*[fluorescence artefact?],55*[fluorescence artefact?],67*[fluorescence artefact?],5,12
Cc1ccc(N2C(=O)CS/C2=C(\C(Cl)=C(Cl)Cl)[N+](=O)[O-])cc1,110,33,22,0,52*
CCCC(=O)Nc1c(C)nn(C(=O)CCC)c1C,278*[fluorescence artefact?],3,5,5,-6
COc1ccc2[nH]c(=O)c(CN(Cc3nnnn3Cc3ccco3)C3CCCCC3)cc2c1,73,28,32,1,19
O=C(O)CCC(=O)c1ccc2sc3ccccc3c2c1,.,.,.,.,-14
O=C(COC(=O)c1ccccc1)NCc1ccco1,88,60*,76*[fluorescence artefact?],12,9
CCOC(=O)c1sc(NC(=O)CSc2nc3c(c(-c4ccc(OC)cc4)c2C#N)CCCC3)c(C#N)c1C,138,8,13,1,4
CCOc1ccccc1/C=C(\C#N)C(N)=O,.,.,.,.,11
O=C(Oc1ccc2c(c1)OCC2=O)c1ccccc1,86,55*,44,4,-8
CCCCC[C@@H](O)[C@@H]1C(=O)O[C@@H](C)[C@@H](O)C=C/C=C\C=CC=C/C=C(/C)[C@H](O)C[C@H](O)C[C@H](O)C[C@H](O)C[C@H](O)C[C@H](O)C[C@@H]1O,.,.,.,.,2
S[C@@H]1CCCN(Cc2ccccc2)C1,.,.,.,.,56*
C[N+](C)(C)CCN[N@+]1(C)CCCc2ccccc21,.,.,.,.,103*
Cc1noc(C)c1COC(=O)c1ccc(-c2nc3ccccc3s2)s1,152,42,61*[fluorescence artefact?],-3,15
O=C(Nc1cccc(Cl)c1Cl)c1ccncc1,99,-4,54*[fluorescence artefact?],-2,-1
CCc1ccc2c(c1)N(C[C@H](C)CN(C)C)c1ccccc1S2,.,.,.,.,-5
CCOC(=O)c1cc2sc(C)cc2n1CC(=O)NCc1ccc(F)cc1,238*[fluorescence artefact?],34,5,-14,23
O=C(Nc1cccc(C(F)(F)F)c1)c1ccc2nc(-c3ccco3)c(-c3ccco3)nc2c1,16,81*[fluorescence artefact?],84*[fluorescence artefact?],14,2
CN(/N=C/c1ccccc1O)c1ccc2ccccc2n1,.,.,.,.,9
c1ccc2sc(SCN(C3CCCCC3)C3CCCCC3)nc2c1,.,.,.,.,62*
O=C(Cn1cc(C(=O)c2ccco2)c2ccccc21)NC1CCCC1,554*[fluorescence artefact?],-1,2,-2,15
CCOC(=O)C(C)Oc1cccc2c(=O)n(CC(=O)Nc3ccc4c(c3)OCCO4)ccc12 (stereo not given),324*,28,24,1,-20
Cc1ccc(S(=O)(=O)OC2CCN(C)CC2)cc1,.,.,.,.,14
CC1(C)C(=O)Nc2ccccc2N1C(=O)COc1ccc(S(=O)(=O)N2CCOCC2)cc1Cl,23,88*[fluorescence artefact?],85*[fluorescence artefact?],16,0
